Compounds without any hit were thinned out: in the full panel of roughly 79,000, 15% have a hit. A number with no mark means an inactive call. Activity calls are given as the source filed them. Cut-off read from the data, not from the text of the source: active = growth inhibition above about 70%; inactive = the rest.
Columns and labels:
[1] = NCI Yeast Anticancer Drug Screen. Data for the mec2-1 strain (AID 157); details: S. cerevisiae mec2-1 strain, stronger effect = higher value
In short: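 Vehicle-treated cultures served as reference for growth inhibition of compound-exposed mec2-1 yeast.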

[2] = NCI Yeast Anticancer Drug Screen. Data for the rad14 strain (AID 159);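 note: 0% = growth of vehicle-treated control cultures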; details: S. cerevisiae rad14 strain growth inhibition, stronger effect = higher value
In short: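 Readout: yeast growth inhibition, referenced to vehicle-only cultures. Strain bears a defined alteration in DNA damage repair.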

[3] = NCI Yeast Anticancer Drug Screen. Data for the sgs1 mgt1 strain (AID 161);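 note: 0% = growth of cultures given vehicle only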; details: S. cerevisiae sgs1 mgt1 strain, stronger effect = higher value
In short: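 Test agents were incubated with a DNA-repair-mutant yeast strain. Growth was then read and compared against vehicle-treated controls.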

[4] = NCI Yeast Anticancer Drug Screen. Data for the CLN2oe strain (AID 163);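 note: 0% = growth of vehicle-only control cultures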; details: S. cerevisiae CLN2oe strain, stronger effect = higher value
In short: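 Inhibition relative to vehicle-treated yeast is reported. Cells: strain with genetic alteration in cell-cycle control, grown with compound.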

[5] = NCI Yeast Anticancer Drug Screen. Data for the cln2 rad14 strain (AID 165);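 note: 0% = growth equal to vehicle treated cultures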; details: S. cerevisiae cln2 rad14 strain, stronger effect = higher value
In short: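 Each compound was tested on cln2 rad14 yeast. Inhibition of growth was calculated against vehicle-exposed controls.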

[6] = NCI Yeast Anticancer Drug Screen. Data for the bub3 strain (AID 167); details: S. cerevisiae bub3 mutant strain, stronger effect = higher value
In short: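 Part of a panel of yeast mutants defective in DNA damage repair or cell cycle regulation. Each strain is grown with compound, and inhibition is calculated relative to solvent-treated cultures.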

[7] = NCI Yeast Anticancer Drug Screen. Data for the mlh1 strain (AID 171);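 note: 0% = growth of vehicle-treated control cultures of the same strain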; details: S. cerevisiae mlh1 strain growth inhibition, stronger effect = higher value
In short: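 Vehicle-normalised growth inhibition of a repair- or checkpoint-altered yeast strain following compound treatment.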

[8] = NCI Yeast Anticancer Drug Screen. Data for the sgs1 strain (AID 173);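 note: 0% = growth of vehicle-only control cultures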; details: S. cerevisiae sgs1 mutant, stronger effect = higher value
In short: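 Screen format: yeast with repair or checkpoint alterations, compound exposure, growth read relative to vehicle.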

[9] = NCI Yeast Anticancer Drug Screen. Data for the mlh1 rad18 strain (AID 175); details: S. cerevisiae mlh1 rad18 strain growth inhibition, stronger effect = higher value
In short: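 Vehicle-treated cultures served as the reference for growth inhibition in a yeast strain carrying DNA damage repair alterations exposed to each compound.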

[10] = NCI Yeast Anticancer Drug Screen. Data for the rad18 strain (AID 177); details: S. cerevisiae rad18 mutant growth inhibition, stronger effect = higher value
In short: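 Test articles were incubated with altered yeast defective in DNA damage repair. Results are given as inhibition of growth versus vehicle.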

[11] = NCI Yeast Anticancer Drug Screen. Data for the wt1 strain (AID 149);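 note: 0% = growth of vehicle-treated wt1 cultures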; details: S. cerevisiae wt1 strain (SPY 50644) growth inhibition, stronger effect = higher value
In short: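 The wt1 strain was treated with compounds, and growth was compared with vehicle-treated cultures to give inhibition.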

[12] = NCI Yeast Anticancer Drug Screen. Data for the rad50EPP+ strain (AID 151);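 note: 0% = growth of vehicle-treated control cultures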; details: S. cerevisiae rad50 mutant strain, stronger effect = higher value
In short: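 In this screen, rad50EPP+ yeast were exposed to compounds. Growth inhibition was scored against vehicle-treated controls.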

[13] = NCI Yeast Anticancer Drug Screen. Data for the mgt1 strain (AID 153); details: S. cerevisiae mgt1 mutant growth inhibition, stronger effect = higher value
In short: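 mgt1 strain exposed; growth vs vehicle control recorded as inhibition.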

[14] = NCI Yeast Anticancer Drug Screen. Data for the rad50 strain (AID 155);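 note: 0% = growth of vehicle-only cultures of the same strain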; details: S. cerevisiae rad50 strain growth inhibition, stronger effect = higher value
In short: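 Cells are treated with compound, grown, and their growth is then scored against vehicle-only cultures of the same repair-deficient yeast strain.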

[15] = NCI Yeast Anticancer Drug Screen. Data for the wt2 strain (AID 169);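 note: 0% = growth of vehicle-treated yeast cultures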; details: S. cerevisiae wt2 strain growth inhibition, stronger effect = higher value
In short: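 Inhibition of yeast growth was determined after compound treatment, normalised to controls receiving only vehicle.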

[16] = at 5.0 µM (retest, dose inferred, filed as 0.5)
[17] = at 50.0 µM (retest, dose inferred, filed as 5.0)

SMILES: CCCCOc1ccc(Nc2c3ccccc3nc3ccccc23)cc1
- growth inhibition ([1]; at 100.0 µM): 73% (active)
- growth inhibition ([2]; at 1.2 µM): -77%
- growth inhibition ([2]; at 3.7 µM): -66%
- growth inhibition ([2]; at 11.0 µM): 43%
- growth inhibition ([2]; at 33.0 µM): 97% (active)
- growth inhibition ([2]; at 100.0 µM): 61%
- growth inhibition [3, 16]: 10%
- growth inhibition [3, 17]: 94% (active)
- growth inhibition ([3]; at 50.0 µM): 91.3% (active)
- growth inhibition ([4]; at 1.2 µM): -26%
- growth inhibition ([4]; at 3.7 µM): 0%
- growth inhibition ([4]; at 11.0 µM): 72% (active)
- growth inhibition ([4]; at 33.0 µM): 98% (active)
- growth inhibition ([4]; at 100.0 µM): 76% (active)
- growth inhibition [5, 16]: 10%
- growth inhibition [5, 17]: -7%
- growth inhibition ([5]; at 50.0 µM): 88.8% (active)
- growth inhibition ([6]; at 1.2 µM): -56%
- growth inhibition ([6]; at 3.7 µM): -55%
- growth inhibition [6, 16]: 15%
- growth inhibition ([6]; at 11.0 µM): 66%
- growth inhibition ([6]; at 33.0 µM): 99% (active)
- growth inhibition [6, 17]: 98% (active)
- growth inhibition ([6]; at 50.0 µM): 86.8% (active)
- growth inhibition ([6]; at 100.0 µM): 69%
- growth inhibition ([7]; at 1.2 µM): -39%
- growth inhibition ([7]; at 3.7 µM): -34%
- growth inhibition ([7]; at 11.0 µM): 34%
- growth inhibition ([7]; at 33.0 µM): 98% (active)
- growth inhibition ([7]; at 100.0 µM): 74% (active)
- growth inhibition ([8]; at 1.2 µM): -3%
- growth inhibition ([8]; at 3.7 µM): -11%
- growth inhibition ([8]; at 11.0 µM): 87% (active)
- growth inhibition ([8]; at 33.0 µM): 98% (active)
- growth inhibition ([8]; at 100.0 µM): 82% (active)
- growth inhibition [9, 16]: 26%
- growth inhibition [9, 17]: 92% (active)
- growth inhibition ([9]; at 50.0 µM): 87% (active)
- growth inhibition ([10]; at 1.2 µM): -9%
- growth inhibition ([10]; at 3.7 µM): -9%
- growth inhibition ([10]; at 11.0 µM): 89% (active)
- growth inhibition ([10]; at 33.0 µM): 99% (active)
- growth inhibition ([10]; at 100.0 µM): 75% (active)

SMILES: Cc1cnccc1N=Nc1ccc(N(C)C)cc1
- growth inhibition ([11]; at 1.2 µM): -5%
- growth inhibition ([11]; at 3.7 µM): -6%
- growth inhibition ([11]; at 11.0 µM): -8%
- growth inhibition ([11]; at 33.0 µM): 1%
- growth inhibition ([11]; at 100.0 µM): 1%
- growth inhibition ([12]; at 1.2 µM): 2%
- growth inhibition ([12]; at 3.7 µM): 3%
- growth inhibition ([12]; at 11.0 µM): 7%
- growth inhibition ([12]; at 33.0 µM): 43%
- growth inhibition ([12]; at 100.0 µM): 90% (active)
- growth inhibition ([13]; at 1.2 µM): 2%
- growth inhibition ([13]; at 3.7 µM): -2%
- growth inhibition ([13]; at 11.0 µM): 2%
- growth inhibition ([13]; at 33.0 µM): 31%
- growth inhibition ([13]; at 100.0 µM): 41%
- growth inhibition ([14]; at 1.2 µM): -4%
- growth inhibition ([14]; at 3.7 µM): -4%
- growth inhibition [14, 16]: -109%
- growth inhibition ([14]; at 11.0 µM): 13%
- growth inhibition ([14]; at 33.0 µM): 27%
- growth inhibition [14, 17]: -2%
- growth inhibition ([14]; at 50.0 µM): 81.8% (active)
- growth inhibition ([14]; at 100.0 µM): 37%
- growth inhibition ([1]; at 1.2 µM): -3%
- growth inhibition ([1]; at 3.7 µM): 1%
- growth inhibition [1, 16]: -42%
- growth inhibition ([1]; at 11.0 µM): -21%
- growth inhibition ([1]; at 33.0 µM): -4%
- growth inhibition [1, 17]: -34%
- growth inhibition ([1]; at 50.0 µM): 30.9%
- growth inhibition ([1]; at 100.0 µM): 3%
- growth inhibition ([2]; at 1.2 µM): -3%
- growth inhibition ([2]; at 3.7 µM): -5%
- growth inhibition ([2]; at 11.0 µM): 12%
- growth inhibition ([2]; at 33.0 µM): 39%
- growth inhibition ([2]; at 100.0 µM): 51%
- growth inhibition [3, 16]: -23%
- growth inhibition [3, 17]: 46%
- growth inhibition ([3]; at 50.0 µM): 65.8%
- growth inhibition ([4]; at 1.2 µM): 3%
- growth inhibition ([4]; at 3.7 µM): 8%
- growth inhibition ([4]; at 11.0 µM): 15%
- growth inhibition ([4]; at 33.0 µM): 30%
- growth inhibition ([4]; at 100.0 µM): 30%
- growth inhibition [5, 16]: -43%
- growth inhibition [5, 17]: -19%
- growth inhibition ([5]; at 50.0 µM): 34%
- growth inhibition ([6]; at 1.2 µM): 8%
- growth inhibition ([6]; at 3.7 µM): 10%
- growth inhibition [6, 16]: -33%
- growth inhibition ([6]; at 11.0 µM): 14%
- growth inhibition ([6]; at 33.0 µM): 32%
- growth inhibition [6, 17]: 69%
- growth inhibition ([6]; at 50.0 µM): 89% (active)
- growth inhibition ([6]; at 100.0 µM): 79% (active)
- growth inhibition ([15]; at 1.2 µM): 0%
- growth inhibition ([15]; at 3.7 µM): -1%
- growth inhibition ([15]; at 11.0 µM): 2%
- growth inhibition ([15]; at 33.0 µM): 13%
- growth inhibition ([15]; at 100.0 µM): 4%
- growth inhibition ([8]; at 1.2 µM): 2%
- growth inhibition ([8]; at 3.7 µM): 3%
- growth inhibition ([8]; at 11.0 µM): 32%
- growth inhibition ([8]; at 33.0 µM): 52%
- growth inhibition ([8]; at 100.0 µM): 49%
- growth inhibition [9, 16]: -95%
- growth inhibition [9, 17]: -7%
- growth inhibition ([9]; at 50.0 µM): 36.1%
- growth inhibition ([10]; at 1.2 µM): -4%
- growth inhibition ([10]; at 3.7 µM): -4%
- growth inhibition ([10]; at 11.0 µM): 9%
- growth inhibition ([10]; at 33.0 µM): 25%
- growth inhibition ([10]; at 100.0 µM): 30%
